Measured values: the supplement of paper PMC11732987, “Enantioselective OTUD7B fragment discovery through chemoproteomics screening and high-throughput optimisation” (Communications Chemistry, 2025)

Columns and labels:
Assay in all cases: log2 ratio of Biotin-Ahx-Ub-VS probe labelling (fragment/DMSO); higher = less target engagement (more negative = stronger competition), active = hit call of the paper (q ≤ 0.05, log2 ratio ≤ -1)
Conditions in all cases: compound concentration: 200 uM; treatment time: 3 h
ALG13 = target: T1, ALG13 (UniProt Q9NP73)
T1 sequence (whole entry): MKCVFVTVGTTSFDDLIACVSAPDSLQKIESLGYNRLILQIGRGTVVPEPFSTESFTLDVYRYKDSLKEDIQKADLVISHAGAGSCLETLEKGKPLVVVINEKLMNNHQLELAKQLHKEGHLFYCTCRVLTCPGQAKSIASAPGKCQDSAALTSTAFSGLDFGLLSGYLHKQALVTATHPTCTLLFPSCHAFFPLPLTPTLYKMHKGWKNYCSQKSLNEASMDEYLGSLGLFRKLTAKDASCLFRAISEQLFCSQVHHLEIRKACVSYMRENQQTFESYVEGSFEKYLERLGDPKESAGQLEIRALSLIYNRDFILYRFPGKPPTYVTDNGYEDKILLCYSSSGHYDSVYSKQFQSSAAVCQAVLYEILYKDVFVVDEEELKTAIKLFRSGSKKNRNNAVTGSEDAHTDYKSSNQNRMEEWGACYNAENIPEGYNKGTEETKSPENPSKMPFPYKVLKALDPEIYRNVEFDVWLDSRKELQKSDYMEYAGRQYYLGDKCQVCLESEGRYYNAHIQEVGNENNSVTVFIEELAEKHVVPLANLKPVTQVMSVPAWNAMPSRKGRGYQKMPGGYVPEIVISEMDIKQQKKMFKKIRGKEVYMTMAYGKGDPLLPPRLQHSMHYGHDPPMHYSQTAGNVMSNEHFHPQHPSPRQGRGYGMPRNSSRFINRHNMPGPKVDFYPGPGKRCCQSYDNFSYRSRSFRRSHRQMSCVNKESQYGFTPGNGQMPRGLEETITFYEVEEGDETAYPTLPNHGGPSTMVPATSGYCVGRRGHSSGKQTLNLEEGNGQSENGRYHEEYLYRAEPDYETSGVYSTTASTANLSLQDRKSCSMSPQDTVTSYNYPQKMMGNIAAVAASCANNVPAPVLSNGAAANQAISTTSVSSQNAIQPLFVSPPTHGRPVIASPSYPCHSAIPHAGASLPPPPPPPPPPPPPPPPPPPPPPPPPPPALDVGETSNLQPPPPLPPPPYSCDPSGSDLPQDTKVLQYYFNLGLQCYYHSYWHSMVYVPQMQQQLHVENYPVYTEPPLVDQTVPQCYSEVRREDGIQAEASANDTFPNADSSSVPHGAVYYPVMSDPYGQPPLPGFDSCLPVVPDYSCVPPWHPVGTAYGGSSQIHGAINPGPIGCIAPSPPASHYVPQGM
How it was run: (§1)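 HEK293T lysate, 495 µg per sample in Tris/CHAPS/IGEPAL buffer with protease inhibitors, was treated in triplicate with fragment at 200 µM or vehicle for 3 h and then with Biotin-Ahx-Ub-VS at 0.5 µM final for 1 h. Labelled DUBs were NeutrAvidin-enriched, digested with LysC and trypsin, and run by diaPASEF LC-MS/MS. Spectronaut label-free quantities were global-median-normalised, and values are average log2 fragment/vehicle ratios by unpaired t-test on proteins with ≥2 unique peptides.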

ATXN3 = ATXN3 (UniProt P54252)
ATXN3, sequence (P54252 whole entry): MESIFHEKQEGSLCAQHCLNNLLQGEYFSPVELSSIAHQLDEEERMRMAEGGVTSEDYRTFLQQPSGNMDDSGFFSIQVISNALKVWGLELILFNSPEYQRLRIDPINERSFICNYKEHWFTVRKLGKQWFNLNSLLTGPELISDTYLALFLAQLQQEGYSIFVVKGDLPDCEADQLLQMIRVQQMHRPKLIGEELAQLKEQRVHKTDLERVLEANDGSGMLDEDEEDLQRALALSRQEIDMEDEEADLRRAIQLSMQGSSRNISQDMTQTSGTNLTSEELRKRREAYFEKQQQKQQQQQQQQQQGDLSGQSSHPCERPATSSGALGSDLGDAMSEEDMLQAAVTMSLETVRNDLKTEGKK
How it was run: as §1

BAP1 = target: T2, BAP1 (UniProt Q92560)
T2 sequence (whole entry): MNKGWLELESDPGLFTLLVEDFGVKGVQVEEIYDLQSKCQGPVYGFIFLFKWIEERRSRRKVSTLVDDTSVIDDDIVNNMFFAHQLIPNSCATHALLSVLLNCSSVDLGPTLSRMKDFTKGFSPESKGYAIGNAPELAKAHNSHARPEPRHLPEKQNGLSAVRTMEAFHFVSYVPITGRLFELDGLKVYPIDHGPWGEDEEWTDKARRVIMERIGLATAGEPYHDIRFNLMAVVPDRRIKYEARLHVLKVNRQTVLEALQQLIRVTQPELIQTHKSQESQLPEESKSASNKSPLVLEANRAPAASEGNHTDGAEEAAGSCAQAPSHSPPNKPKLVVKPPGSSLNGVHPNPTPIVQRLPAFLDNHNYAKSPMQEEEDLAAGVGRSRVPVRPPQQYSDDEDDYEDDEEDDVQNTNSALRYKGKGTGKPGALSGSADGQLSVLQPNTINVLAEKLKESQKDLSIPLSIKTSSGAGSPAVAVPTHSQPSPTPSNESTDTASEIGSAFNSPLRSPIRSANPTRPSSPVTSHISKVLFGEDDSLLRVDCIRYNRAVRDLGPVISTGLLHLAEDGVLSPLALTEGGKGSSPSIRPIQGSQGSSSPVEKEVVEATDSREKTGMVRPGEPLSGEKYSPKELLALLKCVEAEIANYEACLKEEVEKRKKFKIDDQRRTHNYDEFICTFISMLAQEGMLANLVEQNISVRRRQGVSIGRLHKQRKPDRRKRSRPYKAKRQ
How it was run: as §1

EIF3F = EIF3F (UniProt O00303)
EIF3F, sequence (O00303 whole entry): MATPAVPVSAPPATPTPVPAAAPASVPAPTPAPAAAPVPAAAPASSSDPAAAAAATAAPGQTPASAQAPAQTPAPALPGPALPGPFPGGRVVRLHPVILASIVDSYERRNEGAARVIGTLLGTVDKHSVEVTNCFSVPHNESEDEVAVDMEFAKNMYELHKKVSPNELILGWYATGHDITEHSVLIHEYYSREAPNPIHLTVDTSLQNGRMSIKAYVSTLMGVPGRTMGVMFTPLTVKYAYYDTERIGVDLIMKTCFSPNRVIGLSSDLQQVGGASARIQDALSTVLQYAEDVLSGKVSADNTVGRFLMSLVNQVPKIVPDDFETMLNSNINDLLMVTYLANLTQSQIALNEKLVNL
How it was run: as §1

EIF3H = EIF3H (UniProt O15372)
EIF3H, sequence (O15372 whole entry): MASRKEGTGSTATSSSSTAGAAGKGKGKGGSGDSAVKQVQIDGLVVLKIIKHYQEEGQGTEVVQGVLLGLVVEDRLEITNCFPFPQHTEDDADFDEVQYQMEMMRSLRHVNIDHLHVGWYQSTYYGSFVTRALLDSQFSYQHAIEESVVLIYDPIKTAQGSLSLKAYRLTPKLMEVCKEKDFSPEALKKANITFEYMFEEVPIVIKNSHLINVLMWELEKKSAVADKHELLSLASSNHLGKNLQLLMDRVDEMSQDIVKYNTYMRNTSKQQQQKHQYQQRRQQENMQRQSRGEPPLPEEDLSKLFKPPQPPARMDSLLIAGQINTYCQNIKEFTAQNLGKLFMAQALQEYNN
How it was run: as §1

FAM105A = target: T3, FAM105A (UniProt Q9NUU6)
T3 sequence (whole entry): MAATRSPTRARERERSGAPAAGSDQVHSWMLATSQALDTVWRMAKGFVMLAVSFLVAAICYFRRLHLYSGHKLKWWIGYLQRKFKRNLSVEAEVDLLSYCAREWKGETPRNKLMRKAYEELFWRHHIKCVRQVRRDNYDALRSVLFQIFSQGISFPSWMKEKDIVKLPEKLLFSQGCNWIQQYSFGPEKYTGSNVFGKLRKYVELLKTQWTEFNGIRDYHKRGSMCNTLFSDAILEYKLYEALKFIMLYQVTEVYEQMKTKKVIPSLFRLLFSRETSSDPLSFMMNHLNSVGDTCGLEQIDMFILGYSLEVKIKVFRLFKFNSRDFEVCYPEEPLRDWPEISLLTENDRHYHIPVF
How it was run: as §1

OTUB1 = OTUB1 (UniProt Q96FW1)
OTUB1, sequence (Q96FW1 whole entry): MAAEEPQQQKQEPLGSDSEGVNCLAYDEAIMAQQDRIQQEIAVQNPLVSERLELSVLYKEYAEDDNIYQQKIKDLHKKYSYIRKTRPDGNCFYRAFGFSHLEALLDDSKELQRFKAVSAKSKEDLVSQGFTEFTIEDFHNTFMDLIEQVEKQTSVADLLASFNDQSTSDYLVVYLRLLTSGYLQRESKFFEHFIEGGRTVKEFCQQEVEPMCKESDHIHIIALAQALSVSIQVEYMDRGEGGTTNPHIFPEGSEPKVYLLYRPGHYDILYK
How it was run: as §1

OTUD4 = target: T4, OTUD4 (UniProt Q01804)
T4 sequence (whole entry): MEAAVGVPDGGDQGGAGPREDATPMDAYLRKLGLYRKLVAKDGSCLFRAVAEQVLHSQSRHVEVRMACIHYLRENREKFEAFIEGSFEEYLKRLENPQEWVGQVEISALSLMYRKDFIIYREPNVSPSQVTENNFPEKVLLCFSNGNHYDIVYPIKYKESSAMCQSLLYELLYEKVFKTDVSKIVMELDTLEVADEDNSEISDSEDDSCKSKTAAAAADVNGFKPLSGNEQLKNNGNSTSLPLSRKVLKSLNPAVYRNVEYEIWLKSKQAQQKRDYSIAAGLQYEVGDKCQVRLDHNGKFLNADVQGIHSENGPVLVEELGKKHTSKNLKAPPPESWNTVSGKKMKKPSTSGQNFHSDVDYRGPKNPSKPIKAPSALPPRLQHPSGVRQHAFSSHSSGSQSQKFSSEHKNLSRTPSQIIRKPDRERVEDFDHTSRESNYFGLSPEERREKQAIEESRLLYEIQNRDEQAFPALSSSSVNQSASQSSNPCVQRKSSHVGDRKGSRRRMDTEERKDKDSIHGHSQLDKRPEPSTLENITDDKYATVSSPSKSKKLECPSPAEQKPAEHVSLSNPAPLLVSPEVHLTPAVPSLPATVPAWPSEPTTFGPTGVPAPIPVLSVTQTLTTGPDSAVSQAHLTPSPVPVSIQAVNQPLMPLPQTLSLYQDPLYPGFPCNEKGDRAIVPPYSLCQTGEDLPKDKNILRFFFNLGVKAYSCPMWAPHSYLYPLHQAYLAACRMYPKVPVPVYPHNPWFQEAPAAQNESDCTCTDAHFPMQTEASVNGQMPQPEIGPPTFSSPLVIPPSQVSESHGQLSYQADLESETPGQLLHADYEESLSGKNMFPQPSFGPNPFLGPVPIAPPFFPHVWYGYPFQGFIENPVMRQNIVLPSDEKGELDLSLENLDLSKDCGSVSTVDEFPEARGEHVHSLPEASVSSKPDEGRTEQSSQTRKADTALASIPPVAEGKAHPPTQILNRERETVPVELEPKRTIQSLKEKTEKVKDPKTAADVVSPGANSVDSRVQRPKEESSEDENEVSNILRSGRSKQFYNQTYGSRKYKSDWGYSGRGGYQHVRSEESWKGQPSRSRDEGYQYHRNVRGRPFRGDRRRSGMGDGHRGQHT
How it was run: as §1

OTUD5 = target: T5, OTUD5 (UniProt Q96G74)
T5 sequence (whole entry): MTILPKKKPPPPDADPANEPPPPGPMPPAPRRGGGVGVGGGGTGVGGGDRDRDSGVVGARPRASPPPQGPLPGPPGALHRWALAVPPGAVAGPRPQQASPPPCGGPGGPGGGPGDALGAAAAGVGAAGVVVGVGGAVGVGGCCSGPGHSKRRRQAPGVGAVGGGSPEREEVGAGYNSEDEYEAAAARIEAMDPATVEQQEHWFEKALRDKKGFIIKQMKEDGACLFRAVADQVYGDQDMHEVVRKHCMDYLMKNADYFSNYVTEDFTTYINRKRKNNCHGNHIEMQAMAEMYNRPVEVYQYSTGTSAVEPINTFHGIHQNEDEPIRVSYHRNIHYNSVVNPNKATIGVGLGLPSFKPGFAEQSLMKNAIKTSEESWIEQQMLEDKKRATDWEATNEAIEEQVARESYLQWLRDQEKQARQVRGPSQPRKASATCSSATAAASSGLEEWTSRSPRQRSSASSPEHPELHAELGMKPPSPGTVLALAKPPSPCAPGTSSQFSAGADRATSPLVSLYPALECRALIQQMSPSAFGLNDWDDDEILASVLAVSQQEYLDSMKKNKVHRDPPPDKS
How it was run: as §1

Measured: log2 ratio of Biotin-Ahx-Ub-VS probe labelling

Cl.Cn1cnc2cc(CNC(=O)CCl)ccc21
inactive: ALG13 0.056 | ATXN3 -0.239 | EIF3F -0.304 | EIF3H 0.311 | FAM105A -0.318 | OTUB1 0.0608 | OTUD4 -0.0323 | OTUD5 -0.121
active: BAP1 -2.15
